The full data set covers some 8,800 targets. This sample favours those with a hit. About 0.5% of all pairs of compound and target were hits. Values without a mark were called inactive.

Sequence of UniProt Q96I59 (Q96I59 whole entry, looked up): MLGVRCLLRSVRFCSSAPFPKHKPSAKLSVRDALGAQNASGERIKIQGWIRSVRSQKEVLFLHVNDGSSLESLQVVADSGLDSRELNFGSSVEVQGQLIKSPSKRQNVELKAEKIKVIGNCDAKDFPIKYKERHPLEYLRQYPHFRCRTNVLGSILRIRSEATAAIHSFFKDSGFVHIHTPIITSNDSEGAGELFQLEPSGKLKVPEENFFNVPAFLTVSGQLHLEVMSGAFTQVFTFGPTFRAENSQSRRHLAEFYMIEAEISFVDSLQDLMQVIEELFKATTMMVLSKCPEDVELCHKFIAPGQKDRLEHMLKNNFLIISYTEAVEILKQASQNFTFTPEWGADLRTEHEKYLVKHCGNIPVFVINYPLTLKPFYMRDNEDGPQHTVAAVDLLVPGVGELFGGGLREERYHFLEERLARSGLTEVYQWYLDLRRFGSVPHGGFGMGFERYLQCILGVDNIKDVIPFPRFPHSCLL
Sequence of UniProt Q99836 (Q99836 whole entry, looked up): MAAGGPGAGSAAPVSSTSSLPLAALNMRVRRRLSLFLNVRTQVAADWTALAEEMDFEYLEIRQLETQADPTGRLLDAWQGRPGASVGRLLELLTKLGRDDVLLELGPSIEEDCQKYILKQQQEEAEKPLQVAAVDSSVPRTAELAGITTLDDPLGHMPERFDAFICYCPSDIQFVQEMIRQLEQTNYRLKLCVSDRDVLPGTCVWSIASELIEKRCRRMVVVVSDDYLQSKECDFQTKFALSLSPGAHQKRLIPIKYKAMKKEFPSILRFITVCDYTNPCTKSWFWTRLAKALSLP
Sequence of UniProt Q6N063 (Q6N063 whole entry, looked up): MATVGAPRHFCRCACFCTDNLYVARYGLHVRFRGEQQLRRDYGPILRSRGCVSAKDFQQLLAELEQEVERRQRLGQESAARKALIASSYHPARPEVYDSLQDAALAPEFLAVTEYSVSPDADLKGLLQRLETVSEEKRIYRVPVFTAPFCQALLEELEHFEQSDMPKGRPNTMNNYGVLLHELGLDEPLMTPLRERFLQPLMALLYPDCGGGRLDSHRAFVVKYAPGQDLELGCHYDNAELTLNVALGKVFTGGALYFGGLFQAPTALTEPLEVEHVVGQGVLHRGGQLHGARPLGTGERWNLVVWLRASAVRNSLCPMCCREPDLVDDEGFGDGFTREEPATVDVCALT
Sequence of UniProt Q8TDX7 (Q8TDX7 whole entry, looked up): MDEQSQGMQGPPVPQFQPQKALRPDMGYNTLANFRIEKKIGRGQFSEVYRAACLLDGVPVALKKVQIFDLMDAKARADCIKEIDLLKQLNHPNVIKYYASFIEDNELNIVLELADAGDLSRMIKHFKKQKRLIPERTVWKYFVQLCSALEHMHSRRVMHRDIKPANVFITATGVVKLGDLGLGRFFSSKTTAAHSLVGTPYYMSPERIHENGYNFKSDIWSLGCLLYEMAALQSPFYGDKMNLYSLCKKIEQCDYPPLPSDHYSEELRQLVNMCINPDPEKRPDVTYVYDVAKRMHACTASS
Sequence of UniProt Q8TAT6 (Q8TAT6 whole entry, looked up): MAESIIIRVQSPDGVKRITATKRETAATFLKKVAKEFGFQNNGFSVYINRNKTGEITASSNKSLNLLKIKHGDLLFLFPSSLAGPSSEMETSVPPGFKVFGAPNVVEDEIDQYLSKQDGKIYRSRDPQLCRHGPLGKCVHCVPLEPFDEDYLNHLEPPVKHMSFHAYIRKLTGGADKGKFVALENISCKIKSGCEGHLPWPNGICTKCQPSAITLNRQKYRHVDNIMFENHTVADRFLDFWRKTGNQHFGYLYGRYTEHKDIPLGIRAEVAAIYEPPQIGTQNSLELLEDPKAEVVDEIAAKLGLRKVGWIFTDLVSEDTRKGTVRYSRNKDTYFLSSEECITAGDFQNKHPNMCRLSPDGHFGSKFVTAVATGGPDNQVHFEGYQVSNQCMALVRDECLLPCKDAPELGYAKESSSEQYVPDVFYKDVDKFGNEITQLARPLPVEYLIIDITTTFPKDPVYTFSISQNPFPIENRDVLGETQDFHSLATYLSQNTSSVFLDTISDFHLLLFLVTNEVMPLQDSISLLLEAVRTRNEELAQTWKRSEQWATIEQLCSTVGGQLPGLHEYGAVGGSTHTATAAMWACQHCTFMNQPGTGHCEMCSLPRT
Sequence of UniProt O95644 (O95644 whole entry, looked up): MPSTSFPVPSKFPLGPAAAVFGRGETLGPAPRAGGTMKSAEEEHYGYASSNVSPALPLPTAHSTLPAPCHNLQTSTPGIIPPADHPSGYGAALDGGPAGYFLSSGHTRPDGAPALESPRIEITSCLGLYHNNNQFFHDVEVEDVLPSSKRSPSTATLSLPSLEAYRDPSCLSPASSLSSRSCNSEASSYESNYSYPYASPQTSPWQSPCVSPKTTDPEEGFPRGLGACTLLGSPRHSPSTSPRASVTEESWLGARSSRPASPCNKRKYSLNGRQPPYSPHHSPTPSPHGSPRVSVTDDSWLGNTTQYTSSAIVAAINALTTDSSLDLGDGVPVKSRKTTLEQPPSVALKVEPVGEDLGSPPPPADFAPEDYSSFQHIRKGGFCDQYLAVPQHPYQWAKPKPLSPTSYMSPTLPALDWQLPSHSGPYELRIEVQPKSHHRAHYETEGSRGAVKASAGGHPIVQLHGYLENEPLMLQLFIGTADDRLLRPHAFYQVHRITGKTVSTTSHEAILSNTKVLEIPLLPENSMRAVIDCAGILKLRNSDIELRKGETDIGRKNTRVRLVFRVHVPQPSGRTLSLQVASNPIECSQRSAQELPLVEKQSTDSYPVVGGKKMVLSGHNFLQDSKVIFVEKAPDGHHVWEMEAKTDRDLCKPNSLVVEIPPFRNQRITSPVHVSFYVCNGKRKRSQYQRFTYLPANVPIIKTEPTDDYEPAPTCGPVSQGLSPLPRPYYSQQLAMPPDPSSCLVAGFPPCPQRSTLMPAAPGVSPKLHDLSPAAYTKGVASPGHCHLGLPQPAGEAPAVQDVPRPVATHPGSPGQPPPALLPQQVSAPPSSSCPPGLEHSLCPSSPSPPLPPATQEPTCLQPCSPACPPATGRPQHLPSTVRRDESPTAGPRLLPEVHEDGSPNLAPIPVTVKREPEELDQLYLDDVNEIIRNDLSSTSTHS
Sequence of UniProt P30419 (P30419 whole entry, looked up): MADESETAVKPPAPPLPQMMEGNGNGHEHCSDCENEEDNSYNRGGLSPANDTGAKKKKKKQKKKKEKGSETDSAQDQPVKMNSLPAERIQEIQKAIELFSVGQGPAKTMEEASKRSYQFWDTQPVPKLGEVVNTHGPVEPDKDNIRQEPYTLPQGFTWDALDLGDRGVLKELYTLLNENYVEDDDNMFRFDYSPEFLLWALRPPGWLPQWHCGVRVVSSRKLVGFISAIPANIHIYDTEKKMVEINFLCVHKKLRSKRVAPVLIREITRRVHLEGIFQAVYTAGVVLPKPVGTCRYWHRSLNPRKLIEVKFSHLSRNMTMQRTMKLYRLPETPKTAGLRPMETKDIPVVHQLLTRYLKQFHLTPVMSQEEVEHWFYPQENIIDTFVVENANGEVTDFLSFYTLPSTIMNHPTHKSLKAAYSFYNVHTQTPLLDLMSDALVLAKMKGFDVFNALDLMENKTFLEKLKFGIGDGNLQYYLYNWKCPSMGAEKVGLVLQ
Sequence of UniProt Q9BYG3 (Q9BYG3 whole entry, looked up): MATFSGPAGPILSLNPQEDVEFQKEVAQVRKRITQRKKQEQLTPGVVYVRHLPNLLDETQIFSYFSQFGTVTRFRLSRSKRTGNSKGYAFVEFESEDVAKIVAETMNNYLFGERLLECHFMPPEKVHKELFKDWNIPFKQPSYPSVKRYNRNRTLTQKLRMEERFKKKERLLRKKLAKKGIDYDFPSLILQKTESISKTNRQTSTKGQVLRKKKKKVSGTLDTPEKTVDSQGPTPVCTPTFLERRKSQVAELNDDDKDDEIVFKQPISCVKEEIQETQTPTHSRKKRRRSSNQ
Sequence of UniProt Q969R2 (Q969R2 whole entry, looked up): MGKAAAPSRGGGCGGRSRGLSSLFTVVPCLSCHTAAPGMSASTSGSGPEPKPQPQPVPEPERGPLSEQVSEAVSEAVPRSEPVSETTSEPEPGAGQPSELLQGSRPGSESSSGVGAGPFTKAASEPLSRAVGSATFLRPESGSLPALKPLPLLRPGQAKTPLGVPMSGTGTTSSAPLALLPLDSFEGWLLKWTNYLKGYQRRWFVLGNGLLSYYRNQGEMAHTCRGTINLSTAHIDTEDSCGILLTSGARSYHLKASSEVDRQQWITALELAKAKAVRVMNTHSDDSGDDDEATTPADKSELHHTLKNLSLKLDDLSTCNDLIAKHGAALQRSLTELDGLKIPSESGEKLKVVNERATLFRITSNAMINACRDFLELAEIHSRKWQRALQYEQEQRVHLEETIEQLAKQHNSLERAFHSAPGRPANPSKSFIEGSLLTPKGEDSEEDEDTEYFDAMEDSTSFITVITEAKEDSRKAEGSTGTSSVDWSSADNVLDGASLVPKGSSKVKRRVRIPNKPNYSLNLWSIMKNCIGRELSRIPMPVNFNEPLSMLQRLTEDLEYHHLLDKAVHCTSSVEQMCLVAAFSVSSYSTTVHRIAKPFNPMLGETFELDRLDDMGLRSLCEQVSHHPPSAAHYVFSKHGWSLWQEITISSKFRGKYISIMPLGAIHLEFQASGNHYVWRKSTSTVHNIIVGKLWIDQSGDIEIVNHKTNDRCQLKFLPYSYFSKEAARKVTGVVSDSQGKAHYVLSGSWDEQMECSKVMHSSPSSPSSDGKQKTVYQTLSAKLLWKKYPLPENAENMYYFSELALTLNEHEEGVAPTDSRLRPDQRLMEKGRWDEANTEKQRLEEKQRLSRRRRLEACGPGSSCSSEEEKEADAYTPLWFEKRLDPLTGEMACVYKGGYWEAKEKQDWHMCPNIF
Sequence of UniProt Q9UFN0 (Q9UFN0 whole entry, looked up): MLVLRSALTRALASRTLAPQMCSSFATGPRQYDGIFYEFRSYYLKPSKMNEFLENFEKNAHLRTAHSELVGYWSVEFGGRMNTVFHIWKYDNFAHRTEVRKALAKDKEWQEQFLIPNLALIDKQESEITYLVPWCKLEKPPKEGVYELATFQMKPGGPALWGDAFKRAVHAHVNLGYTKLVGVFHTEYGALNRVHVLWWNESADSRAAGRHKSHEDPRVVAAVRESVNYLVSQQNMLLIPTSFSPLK

Compound in one experiment: C=CC(=O)N1CCC[C@@H](n2nc(-c3ccc(Oc4ccccc4)cc3)c3c(N)ncnc32)C1 [ibrutinib]
Briefly: log2 fold change, soluble protein after heating vs DMSO (PISA); higher = thermal stabilisation; K562 lysate, 10 uM; active = over 0.2 and 3.5 SD of the protein, either way, in both replicates (recomputed). An outline of the steps:
(§1)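 Log-two fold change in thermal stability relative to solvent controls is reported from duplicates. For each sample, crude K562 extract from dounce-homogenised pellets in PBS pH 7.4 with 1 mM MgCl2, at 1 mg/mL protein, was treated with 10 μM compound for 30 min. Aliquots heated for 3 min across 48°C-58°C were pooled, brought to 0.5% NP-40 at 4°C and cleared at 21,000xg for 90 min. The supernatant was quantified by TMTpro 16plex LC-MS/MS with channel sums equalised.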
For the target NUP93 (UniProt Q8N1F7), the log2 fold change is -0.013.
Still for that read-out and setting: then PANK4 (UniProt Q9NVE7), with 0.039.
Take NIPSNAP3A (UniProt Q9UFN0): the log2 fold change is -0.013.
Consider OSBP2 (UniProt Q969R2), for which the log2 fold change was 0.
As for MTCH2 (UniProt Q9Y6C9), the log2 fold change is 0.008.
In the case of NUP160 (UniProt Q12769), the log2 fold change was 0.063.
On the same count and under the same terms, then NEK7 (UniProt Q8TDX7), with 0.041; and NLRP2 (UniProt Q9NX02), with -0.007; and NUMB (UniProt P49757), with 0.03.
Regarding NEK9 (UniProt Q8TD19), the log2 fold change is 0.005.
For the target MSH6 (UniProt P52701), the log2 fold change was 0.001.
For the target NIFK (UniProt Q9BYG3), the log2 fold change is 0.02.
In the case of OGFOD2 (UniProt Q6N063), the log2 fold change was 0.002.
On the same count and under the same terms, the same measure for NFATC1 (UniProt O95644): 0.011; for NFIC (UniProt P08651): -0.019; for OARD1 (UniProt Q9Y530): -0.013.
For NOB1 (UniProt Q9ULX3), the log2 fold change is -0.005.
For NARS2 (UniProt Q96I59), the log2 fold change is 0.01.
As to NUP188 (UniProt Q5SRE5), the log2 fold change is -0.026.
As to NFKBIE (UniProt O00221), the log2 fold change was -0.018.
As for NNT (UniProt Q13423), the log2 fold change is 0.012.
Consider ORC5 (UniProt O43913), for which the log2 fold change was 0.05.
As for MYO1D (UniProt O94832), the log2 fold change is -0.016.
The same measure, in the same setting: then OTUD7B (UniProt Q6GQQ9), with -0.008; and NUF2 (UniProt Q9BZD4), with -0.052.
As for PBK (UniProt Q96KB5), the log2 fold change was 0.006.
On the same count and under the same terms, then NUDT4 (UniProt Q9NZJ9), with 0.091.
As for MYD88 isoform 6 (UniProt Q99836), the log2 fold change is 0.044.
For MRPL53 (UniProt Q96EL3), the log2 fold change was 0.041.
On to MTMR6 (UniProt Q9Y217), for which the log2 fold change is 0.011.
With NELFCD (UniProt Q8IXH7), the log2 fold change was 0.039.
Regarding NPLOC4 isoform 2 (UniProt Q8TAT6), the log2 fold change was -0.016.
On the same count and under the same terms, the same measure for NCOR2 (UniProt C9J0Q5): -0.002.
Turning to NUDT5 (UniProt Q9UKK9), the log2 fold change was 0.059.
On to NMT1 (UniProt P30419), for which the log2 fold change is -0.045.
On the same count and under the same terms, the same measure for PARD3 (UniProt Q8TEW0): 0.026.

Compound in a further experiment: CC(=O)c1cnc2ccc(-c3cc(Cl)c(O)c(Cl)c3)nc2c1N[C@H]1CC[C@H](CN(C)C)CC1
The experiment is described as above. An outline of the steps:
as §1
In the case of NUP93 (UniProt Q8N1F7), the log2 fold change was 0.007.
For PANK4 (UniProt Q9NVE7), the log2 fold change is 0.001.
Same read-out and setting: the same measure for NIPSNAP3A (UniProt Q9UFN0): -0.014; for OSBP2 (UniProt Q969R2): 0.077.
On to MTCH2 (UniProt Q9Y6C9), for which the log2 fold change was -0.022.
In the case of NUP160 (UniProt Q12769), the log2 fold change is -0.007.
Regarding NEK7 (UniProt Q8TDX7), the log2 fold change is -0.041.
Regarding NLRP2 (UniProt Q9NX02), the log2 fold change is -0.007.
As for NUMB (UniProt P49757), the log2 fold change was 0.005.
On to NEK9 (UniProt Q8TD19), for which the log2 fold change is 0.027.
On the same count and under the same terms, the same measure for MSH6 (UniProt P52701): 0.022.
On to NIFK (UniProt Q9BYG3), for which the log2 fold change was -0.039.
With OGFOD2 (UniProt Q6N063), the log2 fold change is 0.023.
Consider NFATC1 (UniProt O95644), for which the log2 fold change was 0.06.
For NFIC (UniProt P08651), the log2 fold change was 0.014.
Same read-out and setting: then OARD1 (UniProt Q9Y530), with 0.003; and NOB1 (UniProt Q9ULX3), with 0.018; and NARS2 (UniProt Q96I59), with 0.009.
Turning to NUP188 (UniProt Q5SRE5), the log2 fold change was 0.019.
As for NFKBIE (UniProt O00221), the log2 fold change was 0.054.
Regarding NNT (UniProt Q13423), the log2 fold change was -0.016.
In the case of ORC5 (UniProt O43913), the log2 fold change is 0.
Still for that read-out and setting: then MYO1D (UniProt O94832), with -0.012.
Regarding OTUD7B (UniProt Q6GQQ9), the log2 fold change was 0.004.
On the same count and under the same terms, the same measure for NUF2 (UniProt Q9BZD4): -0.051; for PBK (UniProt Q96KB5): -0.007; for NUDT4 (UniProt Q9NZJ9): 0.022.
As to MYD88 isoform 6 (UniProt Q99836), the log2 fold change is 0.003.
Consider MRPL53 (UniProt Q96EL3), for which the log2 fold change is -0.018.
With MTMR6 (UniProt Q9Y217), the log2 fold change was -0.02.
On the same count and under the same terms, then NELFCD (UniProt Q8IXH7), with 0.013.
As to NPLOC4 isoform 2 (UniProt Q8TAT6), the log2 fold change is -0.015.
For the target NCOR2 (UniProt C9J0Q5), the log2 fold change is -0.001.
Consider NUDT5 (UniProt Q9UKK9), for which the log2 fold change is -0.008.
Regarding NMT1 (UniProt P30419), the log2 fold change was 0.005.
On to PARD3 (UniProt Q8TEW0), for which the log2 fold change was 0.134.

The values are drawn from the supplement of paper PMC10849652.
